Measured values reported in PubChem BioAssay (NCATS).
Results filed as inconclusive are left out. Calls of active or inactive are those of the source. Calls follow the shape of the dose curve; as a rule, active = well fitted curve in the direction sought with a large enough effect; inconclusive = small, poorly fitted or top-dose-only effect, or another doubt; inactive = no such curve, though single readings can be large; an effect the other way counts as inactive or inconclusive.

What was measured:
[1] = molecular target: Rap guanine nucleotide exchange factor 3 (Homo sapiens) (UniProt O95398); assay: Confirmatory qHTS for agonist of cAMP-regulated guanine nucleotide exchange factor 3 (EPAC1) (AID 1645881);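 also: EPAC1 catalysed release of BODIPY-GDP from Rap1B seen as fluorescence loss; 100% = effect of cAMP agonist control; nearly all actives have a fitted effect of over 75% in size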
[2] = molecular target: Rap guanine nucleotide exchange factor 4 (Homo sapiens) (UniProt Q8WZA2); assay: Confirmatory qHTS for agonist of cAMP-regulated guanine nucleotide exchange factor 4 (EPAC2) (AID 1645884);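 also: nucleotide exchange releases bodipy-GDP from Rap1 and this lowers its fluorescence; % is scaled to controls: 0 for no effect and ±100 for the full control effect; nearly all actives have a fitted effect of over 65% in size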
[3] = molecular target: Rap guanine nucleotide exchange factor 4 (Homo sapiens) (UniProt Q8WZA2); assay: Confirmatory qHTS for antagonist of cAMP-regulated guanine nucleotide exchange factor 4 (EPAC2) (AID 1645885); also: nearly all actives have a fitted effect of over 25% in size; as to activity change, negative = inhibition: % is scaled to controls: 0 for no effect and ±100 for the full control effect
[4] = molecular target: Rap guanine nucleotide exchange factor 3 (Homo sapiens) (UniProt O95398); assay: Counterscreen qHTS for antagonist of cAMP-regulated guanine nucleotide exchange factor 3 (EPAC1) (AID 1645888);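 also: fluorescence loss as bound BODIPY-GDP is released from Rap1B; % of control where 0% means no effect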
In short: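 Measured: fluorescence of BODIPY-GDP bound to Rap1B, which falls as exchange proceeds. Conditions include 50 uM competing GDP, 5 and 30 min reads, and a later cAMP challenge for antagonist detection.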

Sequence of Rap guanine nucleotide exchange factor 3 (Homo sapiens) (O95398 whole entry, looked up): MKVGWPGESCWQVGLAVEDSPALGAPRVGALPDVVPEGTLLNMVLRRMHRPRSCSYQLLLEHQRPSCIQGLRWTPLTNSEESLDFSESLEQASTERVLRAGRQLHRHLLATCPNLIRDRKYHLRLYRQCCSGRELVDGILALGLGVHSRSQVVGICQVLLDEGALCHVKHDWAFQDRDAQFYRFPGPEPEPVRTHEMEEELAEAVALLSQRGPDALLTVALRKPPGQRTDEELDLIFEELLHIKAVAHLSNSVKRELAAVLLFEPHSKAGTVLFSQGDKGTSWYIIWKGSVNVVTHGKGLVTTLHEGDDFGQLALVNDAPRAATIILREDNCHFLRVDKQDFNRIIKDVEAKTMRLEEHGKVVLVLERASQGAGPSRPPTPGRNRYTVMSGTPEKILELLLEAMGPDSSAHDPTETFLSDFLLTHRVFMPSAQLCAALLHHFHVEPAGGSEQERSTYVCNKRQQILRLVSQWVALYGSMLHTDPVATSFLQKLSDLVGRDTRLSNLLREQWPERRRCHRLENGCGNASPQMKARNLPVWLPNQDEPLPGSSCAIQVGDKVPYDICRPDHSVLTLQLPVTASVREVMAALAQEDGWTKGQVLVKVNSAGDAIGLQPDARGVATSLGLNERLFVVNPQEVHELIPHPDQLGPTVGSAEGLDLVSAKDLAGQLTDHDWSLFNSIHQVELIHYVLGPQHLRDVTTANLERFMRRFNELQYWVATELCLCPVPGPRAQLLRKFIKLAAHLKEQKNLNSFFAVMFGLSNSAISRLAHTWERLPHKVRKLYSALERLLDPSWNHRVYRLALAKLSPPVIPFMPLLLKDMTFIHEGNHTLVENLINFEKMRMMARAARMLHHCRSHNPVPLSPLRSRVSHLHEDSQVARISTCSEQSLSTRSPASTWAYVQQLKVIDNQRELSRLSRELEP
Sequence of Rap guanine nucleotide exchange factor 4 (Homo sapiens) (Q8WZA2 whole entry, looked up): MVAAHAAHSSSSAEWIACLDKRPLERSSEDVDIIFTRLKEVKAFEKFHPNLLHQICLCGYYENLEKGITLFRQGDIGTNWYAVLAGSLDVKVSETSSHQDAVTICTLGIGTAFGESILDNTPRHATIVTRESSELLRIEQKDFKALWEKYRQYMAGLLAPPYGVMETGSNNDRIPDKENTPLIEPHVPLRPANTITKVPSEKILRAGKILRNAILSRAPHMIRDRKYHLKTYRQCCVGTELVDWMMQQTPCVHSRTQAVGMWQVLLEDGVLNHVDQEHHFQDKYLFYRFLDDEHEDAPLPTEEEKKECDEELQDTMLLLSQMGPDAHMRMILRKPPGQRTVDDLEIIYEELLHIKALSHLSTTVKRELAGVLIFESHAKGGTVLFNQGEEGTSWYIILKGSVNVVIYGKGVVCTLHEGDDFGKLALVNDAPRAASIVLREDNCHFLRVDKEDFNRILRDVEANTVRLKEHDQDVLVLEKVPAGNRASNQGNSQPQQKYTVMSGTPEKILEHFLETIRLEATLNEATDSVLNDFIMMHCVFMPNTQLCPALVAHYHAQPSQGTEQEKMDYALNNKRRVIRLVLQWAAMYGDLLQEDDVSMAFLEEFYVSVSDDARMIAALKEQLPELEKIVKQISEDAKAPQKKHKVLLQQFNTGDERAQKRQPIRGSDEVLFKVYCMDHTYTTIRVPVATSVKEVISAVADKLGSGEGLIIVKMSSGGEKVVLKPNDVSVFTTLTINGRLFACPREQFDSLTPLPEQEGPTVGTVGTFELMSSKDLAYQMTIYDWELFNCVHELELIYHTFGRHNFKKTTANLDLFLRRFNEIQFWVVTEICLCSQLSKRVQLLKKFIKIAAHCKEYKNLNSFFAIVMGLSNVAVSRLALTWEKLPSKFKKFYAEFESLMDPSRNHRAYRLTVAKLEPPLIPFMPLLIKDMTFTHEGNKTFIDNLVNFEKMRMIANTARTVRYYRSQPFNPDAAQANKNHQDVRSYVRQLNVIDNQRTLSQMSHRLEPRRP

O=C(CN1C(=O)/C(=C2/SC(=S)N(CCS(=O)(=O)O)C2=O)c2ccccc21)Nc1cccc(C(F)(F)F)c1
inactive: Potency [1] | activation [2] 2.25% [at 17.1 µM, percent relative to cAMP agonist control] | Potency [3] | activity change, negative = inhibition [4] -24.5% [at 30.8 µM]

COCCN1C(=O)c2[nH]nc(-c3ccccc3O)c2C1c1ccc(Cl)c(Cl)c1 (stereo unspecified)
inactive: Potency [1] | Potency [2] | Potency [3] | Potency [4]

CCOc1cc(-c2ccc(OC(=O)c3ccccc3)c(OC)c2)cc(=O)c2c(C)oc(C)c12
inactive: Potency [1] | Potency [2] | outcome [3] inactive [at 12.7 µM] | Potency [4]

CCc1nc2c(OCc3ccc(C(=O)OC)cc3)cccn2c1N(C)C(=O)c1ccc(C)cc1
inactive: Potency [1] | Potency [2] | Potency [3] | Potency [4]

O=C1c2ccccc2C(=O)C12OC2c1cccc2ccccc12 (stereo unspecified)
inactive: Potency [1] | Potency [2] | Potency [3] | Potency [4]

CC1=NN(c2ccccc2)C(=O)C1=Cc1ccccc1
inactive: Potency [1] | activation [2] -2.46% [at 17.1 µM, percent relative to cAMP agonist control] | Potency [3] | activity change, negative = inhibition [4] 42% [at 30.8 µM]

COc1ccc(OC)c(NC(=O)C(C)Oc2ccc(Br)cc2)c1 (stereo unspecified)
inactive: Potency [1] | Potency [2] | Potency [3] | Potency [4]

CCc1nnc(NS(=O)(=O)c2ccc(N/C=C\C(=O)c3ccc4ccccc4c3)cc2)s1
inactive: Potency [1] | activation [2] 1.49% [at 17.1 µM, percent relative to cAMP agonist control] | Potency [3] | activity change, negative = inhibition [4] -10.2% [at 30.8 µM]

COC(=O)Cn1c(CN2CCc3ccccc3C2)nc2c1c(=O)n(C)c(=O)n2C
inactive: Potency [1] | Potency [2] | Potency [3] | Potency [4]

CCN(CC)CC#CC(OC)(c1ccccc1)c1ccccc1
inactive: Potency [1] | Potency [2] | Potency [3] | Potency [4]

COc1ccc(CN(C(=O)c2cccs2)c2nccs2)cc1OC
inactive: Potency [1] | Potency [2] | Potency [3] | Potency [4]

CCc1ccc2c(c1)NC(=O)C2(C)Cc1ccc(Cl)s1 (stereo unspecified)
inactive: Potency [1] | activation [2] 0.147% [at 17.1 µM, percent relative to cAMP agonist control] | Potency [3] | activity change, negative = inhibition [4] -21.9% [at 30.8 µM]

O=c1nc(/C=C/c2cccn2-c2ccc([N+](=O)[O-])cc2)cc(C(F)(F)F)[nH]1
inactive: Potency [1] | Potency [2] | Potency [3] | Potency [4]

CCc1ccccc1OCC(=O)NCC1COc2ccccc2O1 (stereo unspecified)
inactive: Potency [1] | Potency [2] | Potency [3] | Potency [4]

CCOC(=O)C1=CCN(S(=O)(=O)c2ccccc2Cl)C1c1ccc(Cl)c(Cl)c1 (stereo unspecified)
inactive: Potency [1] | activation [2] 4.1% [at 17.1 µM, percent relative to cAMP agonist control] | Potency [3] | activity change, negative = inhibition [4] -3.01% [at 30.8 µM]

CN(CC(=O)Nc1cccc(F)c1)C(=O)c1cccc(S(=O)(=O)N2CC3(C)CC2CC(C)(C)C3)c1 (stereo unspecified)
inactive: Potency [1] | activation [2] 8% [at 17.1 µM, percent relative to cAMP agonist control] | Potency [3] | activity change, negative = inhibition [4] -23.1% [at 30.8 µM]

O=c1c2ccccc2nc(N/N=C/c2c(O)ccc3ccccc23)n1O
inactive: Potency [1] | Potency [2] | Potency [3] | Potency [4]

O=C(/C=C/c1ccccc1Cl)c1ccc(O)cc1
inactive: Potency [1] | activation [2] 13.2% [at 17.1 µM, percent relative to cAMP agonist control] | Potency [3] | activity change, negative = inhibition [4] 8.95% [at 30.8 µM]

CN(C)S(=O)(=O)c1cccc(COC(=O)Cc2c(F)cccc2Cl)c1
inactive: Potency [1] | Potency [2] | Potency [3] | Potency [4]

CCOC(=O)c1ccc(NC(=O)c2c(NCc3cccs3)sc3c2CCCCC3)cc1
inactive: Potency [1] | Potency [2] | outcome [3] inactive [at 12.7 µM] | Potency [4]

COC(=O)c1ccc2nc(-c3ccc(F)cc3)c(Cc3ccc(C)cc3)n2c1
inactive: Potency [1] | activation [2] 1.87% [at 17.1 µM, percent relative to cAMP agonist control] | Potency [3] | activity change, negative = inhibition [4] -2.87% [at 30.8 µM]

CCCS(=O)(=O)c1c(S(=O)(=O)CCC)c2cnccn2c1C(=O)c1ccc(CC)cc1
inactive: Potency [1] | activation [2] 12.5% [at 17.1 µM, percent relative to cAMP agonist control] | Potency [3] | activity change, negative = inhibition [4] -2.89% [at 30.8 µM]

CCSc1nc2c([nH]c3ccccc32)c(=O)n1-c1cccc(OC)c1
inactive: Potency [1] | Potency [2] | Potency [3] | Potency [4]

COc1cc(OC)c(NC(=O)CN(C)S(=O)(=O)c2ccc(-c3ccc(=O)[nH]n3)s2)cc1Cl
inactive: Potency [1] | Potency [2] | Potency [3] | Potency [4]

CC(NC(=O)/C(C#N)=C/c1ccc([N+](=O)[O-])o1)c1ccccc1 (stereo unspecified)
inactive: Potency [1] | activation [2] 5.83% [at 17.1 µM, percent relative to cAMP agonist control] | Potency [3] | activity change, negative = inhibition [4] 20.7% [at 30.8 µM]

COc1cc(O)c(C(C)=O)c2c1C=CC(C)(C)O2
inactive: Potency [1] | Potency [2] | Potency [3] | Potency [4]

CN(C)C(=O)c1cccc(-c2cnc3c(NC=O)cc(-c4ccccc4Cl)cn23)c1
inactive: Potency [1] | Potency [2] | Potency [3] | Potency [4]

O=C1/C(=C/c2cccs2)COc2ccccc21
inactive: Potency [1] | activation [2] 1.85% [at 17.1 µM, percent relative to cAMP agonist control] | Potency [3] | activity change, negative = inhibition [4] -3.32% [at 30.8 µM]

O=c1c([N+](=O)[O-])cn(Cc2ccccc2)c(=O)n1Cc1ccccc1
inactive: Potency [1] | activation [2] 6.36% [at 17.1 µM, percent relative to cAMP agonist control] | Potency [3] | activity change, negative = inhibition [4] -12.8% [at 30.8 µM]

CC(c1ccccc1)n1cc2c(c1-c1ccccc1Br)c(=O)n(C)c(=O)n2C (stereo unspecified)
inactive: Potency [1] | Potency [2] | Potency [3] | Potency [4]

CS/C(=C\C(=O)c1ccco1)Nc1ccccc1Cl
inactive: Potency [1] | Potency [2] | Potency [3] | Potency [4]

NC(=O)c1c(NC(=O)CN2CCN(S(=O)(=O)c3ccccc3)CC2)sc2c1CCC2
inactive: Potency [1] | Potency [2] | Potency [3] | Potency [4]

Cc1cc(C)c(S(=O)(=O)c2ccccc2)c(OC(=O)c2c(F)cccc2F)n1
inactive: Potency [1] | activation [2] -4.73% [at 17.1 µM, percent relative to cAMP agonist control] | Potency [3] | activity change, negative = inhibition [4] 8% [at 30.8 µM]

O=C(Nc1ccccc1C(=O)O)c1cccc(NC(=O)c2ccc(Br)o2)c1
inactive: Potency [1] | Potency [2] | Potency [3] | Potency [4]

CCOC(=O)c1ccc(NC(=S)NNC(=O)C2(C)CC2(Cl)Cl)cc1 (stereo unspecified)
inactive: Potency [1] | Potency [2] | Potency [3] | Potency [4]

CCCN(CC(=O)Nc1ccccc1OC)C(=O)c1cccc(S(=O)(=O)Nc2ccc(OC)cc2)c1
inactive: Potency [1] | Potency [2] | Potency [3] | Potency [4]

Cc1cc(N2CCOCC2)ccc1/C=C1/SC(=O)NC1=O
inactive: Potency [1] | Potency [2] | Potency [3] | Potency [4]

CCCCn1c(COc2cccc(OC)c2)nc2ccccc21
inactive: Potency [1] | Potency [2] | outcome [3] inactive [at 12.7 µM] | Potency [4]

O=C(CSc1nnc(-c2cnccn2)n1Cc1ccco1)c1ccc(Cl)cc1
inactive: Potency [1] | Potency [2] | Potency [3] | Potency [4]

O=C(OCC1OC(n2ncc(=O)[nH]c2=O)C(OC(=O)c2ccccc2)C1OC(=O)c1ccccc1)c1ccccc1 (stereo unspecified)
inactive: Potency [1] | activation [2] 0.888% [at 17.1 µM, percent relative to cAMP agonist control] | Potency [3] | activity change, negative = inhibition [4] -8.49% [at 30.8 µM]

COc1ccc(/C=C2\C(=O)NC(=S)N2C(=O)c2ccc(F)cc2)cc1
inactive: Potency [1] | Potency [2] | Potency [3] | Potency [4]

CCOc1cc(/C=C2/NC(=O)NC2=O)cc(Br)c1OCc1ccc(C(=O)O)cc1
inactive: Potency [1] | activation [2] 4.12% [at 17.1 µM, percent relative to cAMP agonist control] | Potency [3] | activity change, negative = inhibition [4] -1.26% [at 30.8 µM]

CCn1c2c(c3cc(Cl)ccc31)CCCC2=O
inactive: Potency [1] | Potency [2] | Potency [3] | Potency [4]

Cc1cccc(C(=O)OCC(=O)c2ccc(CC(=O)N3CCOCC3)s2)c1C
inactive: Potency [1] | Potency [2] | Potency [3] | Potency [4]

O=C(CSc1nc(O)cc(=O)n1-c1ccccc1)Nc1nc2ccccc2s1
inactive: Potency [1] | Potency [2] | Potency [3] | Potency [4]

O=C(CSc1ccc2ccccc2c1)Nc1ccc(S(=O)(=O)Nc2nccs2)cc1
inactive: Potency [1] | activation [2] 0.22% [at 17.1 µM, percent relative to cAMP agonist control] | Potency [3] | activity change, negative = inhibition [4] -0.461% [at 30.8 µM]

Cc1ccc(Cl)cc1N1CCN(C(=O)c2ccc(C)c(-n3c(C)nc4cccnc43)c2)CC1
inactive: Potency [1] | Potency [2] | outcome [3] inactive [at 12.7 µM] | Potency [4]

Cc1cccc(NC(=O)CN2C(=O)S/C(=C\c3cccn3-c3cccc(C(=O)O)c3)C2=O)c1
inactive: Potency [1] | Potency [2] | Potency [3] | Potency [4]

CCc1nc2c(OCC3CCCCC3)cccn2c1N(C)C(=O)c1ccc(C)cc1
inactive: Potency [1] | Potency [2] | Potency [3] | Potency [4]

Cc1ccc(OCC(=O)Nc2ccc(C)c(S(=O)(=O)N3CCCCCC3)c2)c([N+](=O)[O-])n1
inactive: Potency [1] | Potency [2] | Potency [3] | Potency [4]

COc1ccc(-c2cc(C(F)(F)F)c3c(n2)sc2c(O)cc(=O)[nH]c23)c(OC)c1
inactive: Potency [1] | Potency [2] | Potency [3] | Potency [4]

CCCc1ccc2oc(C(=O)NCCc3nc(C(=O)OCC)cs3)c(C)c2c1
inactive: Potency [1] | activation [2] -3.74% [at 17.1 µM, percent relative to cAMP agonist control] | Potency [3] | activity change, negative = inhibition [4] -14.7% [at 30.8 µM]

COc1cccc(C(=O)Nc2ccc(NC(=O)c3ccco3)c(Cl)c2)c1
inactive: Potency [1] | activation [2] 0% [at 17.1 µM, percent relative to cAMP agonist control] | Potency [3] | activity change, negative = inhibition [4] -46.5% [at 30.8 µM]

Cc1ccc(-c2nc(-c3cc4cccc(OCc5ccc(F)cc5)c4oc3=O)no2)cc1
inactive: Potency [1] | Potency [2] | Potency [3] | Potency [4]
